In all, about 300,000 compounds went through this assay and about 3,200 (1.1%) were called active.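 How the source made its calls: active means inhibition above the campaign mean inhibition plus 3 SD (cut at about 35% in these data); inactive means the rest.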 The list comes from a sample in which actives are over-represented; it also holds similar structures and randomly drawn compounds.
biological target: Glutathione S-transferase omega-1 (Homo sapiens) (UniProt P78417); test: human GSTO1 enzyme inhibition – biochemical, fluorescence polarization, counter-screen for RBBP9 inhibitor project, primary screen (AID 1974); conditions: recombinant GSTO1, activity-based probe fluorescence polarization; at 5.96 µM; active compounds read high;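 further: 0% = GSTO1-1 with DMSO and 100% = wells lacking GSTO1-1 enzyme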
Sequence (P78417 whole entry, looked up): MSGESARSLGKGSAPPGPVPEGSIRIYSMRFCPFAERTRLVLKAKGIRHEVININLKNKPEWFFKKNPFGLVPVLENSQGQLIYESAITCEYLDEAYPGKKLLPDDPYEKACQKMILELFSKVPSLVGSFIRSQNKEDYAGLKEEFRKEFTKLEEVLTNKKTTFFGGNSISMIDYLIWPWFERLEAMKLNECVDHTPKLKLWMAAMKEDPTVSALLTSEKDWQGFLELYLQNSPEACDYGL

| Compound | inhibition |
| --- | --- |
| OCC[C@H]1C[C@H](O)[C@@H](O)[C@]2(Cc3ccccc3CO2)O1 | 2.49% (inactive) |
| O=C(NCc1ccccn1)c1ccc2nc(-c3ccco3)c(-c3ccco3)nc2c1 | 82.7% (active) |
| C/C(CCC(=O)OC[C@H]1O[C@H](C#Cc2ccccc2)C=C[C@@H]1Oc1ccc(C)cc1)=N\OC[C@@H](O)[C@H]1O[C@@H]2OC(C)(C)O[C@@H]2[C@H]1O | 3.31% (inactive) |
| O=C(Cn1c(-c2ccccn2)nc2ccccc21)NCCN1CCOCC1 | 98.3% (active) |
| CCCC(=O)Nc1ccc2c(c1)nc(CCNC(=O)c1ccco1)n2C | 5.94% (inactive) |
| O=[N+]([O-])c1ccccc1NCc1ccc(Cl)cc1 | 1.08% (inactive) |
| O=C(NCc1ccccn1)Nc1ccc(Cl)cc1 | -3.8% (inactive) |
| c1ccc(NCc2cccc3ccccc23)nc1 | -6.32% (inactive) |
| CCOc1ccc(CCNC(=O)CN2C(=O)NC3(CCc4ccccc43)C2=O)cc1OCC (stereo not drawn) | 1.55% (inactive) |
| COC(=O)CCCC1=CC2=CC(=O)C(C)(OC(=O)c3cccs3)C(=O)C2=CN1c1cccc(C#N)c1 (stereo not drawn) | 10.6% (inactive) |
| O=C(Nc1cc(N2CCOCC2)ncn1)NC1(C(F)(F)F)Oc2ccc(Cl)cc2O1 (stereo not drawn) | 57.4% (active) |
| N#CC1(NC(=O)COC(=O)CSc2ccc(F)cc2)CCCCC1 | 6.75% (inactive) |
| CC(C)CCN1CCN=C1N(C)C | -2.91% (inactive) |
| COc1ccc(NC(=O)CN(C)C(=O)c2cc(-c3ccc(C)o3)nc3ccccc23)cc1 | 5.17% (inactive) |
| CC(C)(C)c1ccc(C(=O)NCCn2c(N)c(C#N)c3nc4ccccc4nc32)cc1 | 6.36% (inactive) |
| CCOc1ccc(NC(=O)CCC(=O)N/N=C/c2ccc([N+](=O)[O-])s2)cc1 | 5.9% (inactive) |
| Oc1cccc(/C=N/Nc2ccc(Cl)nn2)c1O | 73% (active) |
| CCCCN(CCCC)CCC(O)c1cc2c(Cl)cc(Cl)cc2c2cc(C(F)(F)F)ccc12 (stereo not drawn) | 7.04% (inactive) |
| O=C(N/N=C/c1c(Cl)[nH]c2ccccc12)c1sc2ccccc2c1Cl | -18.9% (inactive) |
| Cc1csc(NC(=O)CSc2nc(=O)n(CCCN(C)C)c3c2CCC3)n1 | 10.8% (inactive) |

| Compound | inhibition |
| --- | --- |
| CCOc1ccc(N2CC(C(=O)N/N=C/c3sccc3C)CC2=O)cc1 (stereo not drawn) | 8.53% (inactive) |
| C/C(=N/Nc1ccc(Cl)cc1)c1cnnc(-c2ccccc2)n1 | -2.69% (inactive) |
| O=C(Nc1ccc(S(=O)(=O)Nc2nccs2)cc1)c1cc(=O)[nH]c2ccccc12 | -5.17% (inactive) |
| O=C(OCC1OC(Oc2ccc(O)cc2)C(O)C(O)C1O)c1ccccc1 (stereo not drawn) | -6.08% (inactive) |
| Cc1ccc2occ(/C=N/NC(=O)c3ccccc3C)c(=O)c2c1 | 23.9% (inactive) |
| CCOC(=O)[C@H]1[C@H]2COc3ccc(OC)cc3[C@@H]2N2C(=O)c3ccc(F)cc3NC(=O)[C@@]12C | 8.55% (inactive) |
| CCOc1c(Br)cc(/C=C2\C(=O)N(CCC#N)N=C2C)cc1OC | 39.6% (active) |
| NC(=O)C1CCN(C(=O)c2cn(-c3ccccc3)nc2-c2cccnc2)CC1 | 4.31% (inactive) |
| Cc1csc(NC(=O)NC2(C(F)(F)F)Oc3ccccc3O2)n1 | 28.1% (inactive) |
| COc1ccc(S(=O)(=O)/N=C2\C=C(NS(=O)(=O)c3ccccc3)C(=O)c3ccccc32)cc1 | 58.3% (active) |
| CCOC(=O)N1CCN(C(=O)COc2ccc3oc4c(c3c2)CCCC4)CC1 | -0.52% (inactive) |
| Cc1cc(O)c(Sc2ccccc2)c(=O)o1 | 10.2% (inactive) |
| Cc1cc(C)c(S(=O)(=O)NCC(c2ccc3c(c2)OCO3)N2CCOCC2)c(C)c1 (stereo not drawn) | 3.98% (inactive) |
| O=[N+]([O-])c1ccc(C=Nc2ccc(Cl)cc2Cl)s1 | 38.5% (active) |
| Cc1ccc(SCc2cc(=O)[nH]c(N3CCCCC3)n2)cc1 | -1.38% (inactive) |
| O=C(N/N=C/c1ccc(O)c(O)c1)C1c2ccccc2Oc2ccccc21 | 35.5% (active) |
| COc1cc(NC(=O)CSC(=S)N2CCCC2)c(OC)cc1Cl | 1.86% (inactive) |
| Cc1nn(-c2ccccc2)c(C)c1NC(=O)CCl | 82.7% (active) |
| Cc1ccc(S(=O)(=O)N(C)c2ccc(OCC(=O)OCC(=O)N(CC#N)c3ccccc3)cc2)cc1 | 2.81% (inactive) |
| O=c1[nH]c(SCc2ccccc2)nnc1-c1ccccc1 | -7.41% (inactive) |

| Compound | inhibition |
| --- | --- |
| O=c1c2ccccc2ncn1/N=C/c1ccccc1 | -0.07% (inactive) |
| Cc1ccc(S(=O)(=O)CC(=O)Nc2sc(C)c(C)c2C(N)=O)cc1 | 0.44% (inactive) |
| COc1ccc(C(C(=O)NC2CCCCC2)N(C(=O)c2snc(C(N)=O)c2N)c2ccccc2OC)cc1 (stereo not drawn) | -5.23% (inactive) |
| Oc1c(C=Nc2cccc3nsnc23)ccc2ccccc12 | 64.1% (active) |
| O=C(OCc1nnc(-c2ccccc2)o1)c1cc(=O)[nH]c2ccccc12 | 8.64% (inactive) |
| Fc1cccc(Cl)c1CSc1ccc(-c2ccco2)nn1 | 3.45% (inactive) |
| CCOc1ccc(CCNC(=O)COC(=O)c2ccc(F)c(S(=O)(=O)N3CCOCC3)c2)cc1OCC | 11.6% (inactive) |
| O=C(N/N=C/c1c[nH]c2ccccc12)c1ccccc1O | -1.35% (inactive) |
| Cc1ccc(Cn2nnc3c(=O)[nH]c(C4CCN(S(=O)(=O)/C=C/c5ccccc5)CC4)nc32)cc1 | -24.4% (inactive) |
| O=C(CSc1cccc2cccnc12)N/N=C/c1cccnc1 | 36.6% (active) |
| COc1ccc(NC(=O)CCC(=O)N2CCN(S(=O)(=O)c3ccc(C)cc3)CC2)c(OC)c1 | -6.89% (inactive) |
| O=[N+]([O-])c1ccc(Sc2n[nH]c(-c3ccco3)n2)nc1 | 5.75% (inactive) |
| COC(=O)CCCC1=CC2=CC(=O)C(C)(OC(=O)c3cccs3)C(=O)C2=CN1CC(C)C (stereo not drawn) | 19.4% (inactive) |
| O=C(NCCCc1ccccc1)C1CCC(=O)N(CCc2ccc(Cl)cc2)C1 (stereo not drawn) | -1.06% (inactive) |
| COC(=O)CCCC1=CC2=CC(=O)C(C)(OC(=O)c3cccs3)C(=O)C2=CN1CC1CC1 (stereo not drawn) | 43.3% (active) |
| COCCn1c(SC(C)C(=O)NC2CC2)nnc1-c1cccc(C)c1 (stereo not drawn) | 12.9% (inactive) |
| COc1ccc(-c2cc(=O)c3c(O)cc(O[C@@H]4O[C@H](CO[C@@H]5O[C@@H](C)[C@H](O)[C@@H](O)[C@H]5O)[C@@H](O)[C@H](O)[C@H]4O)cc3o2)cc1O | 6.25% (inactive) |
| CCCn1c(C)cc(-c2csc(NC(=O)CCc3nc4ccccc4c(=O)[nH]3)n2)c1C | -4.01% (inactive) |
